The values that follow come from PubChem BioAssay.

A number with no mark means an inactive call. For some of these results: Measured potencies and affinities stand elsewhere. Activity calls are given as the source filed them. Unless noted, the rule behind the calls is not given here.

Assay [1] in a line: antimalarial activity against Dd2 strain (AID 2302;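 active = growth inhibition above 50% at the single 2 µM test dose, taken to imply half-maximal potency below 2 µM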;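 note: 0% = DMSO untreated growth and 100% = chloroquine plus artemisinin killed control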). The conditions noted are these: P. falciparum Dd2 in RBCs, LDH growth readout, 72 h; at 2 µM; hits give high values.
Assay [2] can be described thus: human hepatoma cell viability loss – ATP luminescence, cytotoxicity control for P. falciparum antimalarial project, primary screen (AID 2303;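 active = inhibition above 50%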;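 note: 0% = DMSO wells and 100% = digitonin-killed cells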). The conditions noted are these: HepG2 viability, 24-48 h, at 10 µM, hits give high values.
Assay [3] addresses L-lactate dehydrogenase (Plasmodium falciparum (isolate CDC / Honduras)) (UniProt Q27743). As to the kind of experiment: PfLDH activity inhibition – cell lysate, 3D7 strain, counter-screen for P. falciparum growth inhibition project (AID 2304).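 Note: 0% = vehicle and 100% = reference inhibitor.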 The conditions noted are these: P. falciparum 3D7 crude extract, LDH APAD/NBT absorbance; at 2 µM; hits give high values. (In general: The purpose of a counterscreen is to sort out artefacts and off-target activity.)

Assay [4] can be described thus: inhibition of 3D7 malaria parasite growth – strain 3D7 (AID 2306).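 Note: 0% = DMSO wells and 100% = chloroquine plus artemisinin control wells.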 The conditions noted are these: P. falciparum 3D7 erythrocytic growth, LDH absorbance, 72 h; at 2 µM; hits give high values.
Assay [5] deals with Calcium-dependent protein kinase 1 (Plasmodium falciparum (isolate 3D7)) (UniProt P62344). Nature of the assay: PfCDPK1 kinase inhibitors, biochemical, TCAMS library (AID 1159585; cut-off not given, nearly all actives have IC50 up to about 0.98 µM;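 note: inhibitors leave more ATP so luminescence rises with inhibition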). The conditions noted are these: recombinant PfCDPK1, Kinase-Glo ATP depletion luminescence. Background: Kinase-Glo reads ATP consumption through a luciferase reaction.
Chain of Calcium-dependent protein kinase 1 (Plasmodium falciparum (isolate 3D7)) (P62344 whole entry, looked up): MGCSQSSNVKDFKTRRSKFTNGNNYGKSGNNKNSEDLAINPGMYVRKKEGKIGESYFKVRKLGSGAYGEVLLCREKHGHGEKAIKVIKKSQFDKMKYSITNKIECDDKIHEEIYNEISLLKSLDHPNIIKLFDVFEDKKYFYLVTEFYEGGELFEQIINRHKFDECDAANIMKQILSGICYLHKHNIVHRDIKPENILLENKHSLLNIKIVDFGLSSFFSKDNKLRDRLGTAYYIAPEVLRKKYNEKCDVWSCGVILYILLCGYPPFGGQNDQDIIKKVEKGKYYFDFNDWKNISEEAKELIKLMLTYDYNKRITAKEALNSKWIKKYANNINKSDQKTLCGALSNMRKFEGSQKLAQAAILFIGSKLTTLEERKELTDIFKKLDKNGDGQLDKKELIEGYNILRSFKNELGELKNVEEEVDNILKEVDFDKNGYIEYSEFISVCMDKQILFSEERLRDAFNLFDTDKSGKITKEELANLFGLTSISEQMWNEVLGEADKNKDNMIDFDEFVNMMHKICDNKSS
Assay [6] deals with Plasmodium falciparum protein kinase 6 (PK6, PF3D7_1337100) (UniProt Q8IDW1). As to the kind of experiment: PfPK6 kinase inhibitors, biochemical, TCAMS library (AID 1159586). The conditions noted are these: recombinant PfPK6, Kinase-Glo ATP depletion luminescence.
Chain of Plasmodium falciparum protein kinase 6 (PK6, PF3D7_1337100) (Q8IDW1 1-305): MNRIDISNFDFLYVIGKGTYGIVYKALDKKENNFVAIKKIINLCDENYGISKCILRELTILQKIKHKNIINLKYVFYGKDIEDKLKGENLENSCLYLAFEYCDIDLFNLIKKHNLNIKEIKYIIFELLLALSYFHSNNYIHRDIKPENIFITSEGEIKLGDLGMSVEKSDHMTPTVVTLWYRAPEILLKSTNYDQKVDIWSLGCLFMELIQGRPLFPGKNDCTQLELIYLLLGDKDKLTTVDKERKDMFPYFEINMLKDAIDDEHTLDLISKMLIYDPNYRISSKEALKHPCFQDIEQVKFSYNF
The target in assay [7] is Protein kinase 7 (PK7), Plasmodium falciparum 3D7 (PF3D7_0213400) (UniProt Q7YTF7). Nature of the assay: inhibition of Plasmodium PK7 catalytic activity – biochemical, TCAMS antimalarial set, Kinase-Glo luminescence (AID 1159587). The conditions noted are these: recombinant PfPK7, Kinase-Glo ATP depletion luminescence.
Chain of Protein kinase 7 (PK7), Plasmodium falciparum 3D7 (PF3D7_0213400) (Q7YTF7 1-343): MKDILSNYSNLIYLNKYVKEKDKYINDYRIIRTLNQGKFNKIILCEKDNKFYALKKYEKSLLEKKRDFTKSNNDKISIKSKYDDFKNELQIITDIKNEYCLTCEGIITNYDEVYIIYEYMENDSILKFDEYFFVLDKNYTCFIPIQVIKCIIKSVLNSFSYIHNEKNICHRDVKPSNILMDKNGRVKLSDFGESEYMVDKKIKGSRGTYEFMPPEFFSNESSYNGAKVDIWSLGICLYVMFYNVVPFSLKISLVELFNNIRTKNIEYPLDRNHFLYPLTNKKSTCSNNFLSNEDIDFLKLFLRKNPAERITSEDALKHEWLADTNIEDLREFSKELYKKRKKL
Assay [8] concerns the target Calcium-dependent protein kinase 4 (Plasmodium falciparum (isolate 3D7)) (UniProt Q8IBS5). Nature of the assay: PfCDPK4 kinase inhibitors, biochemical, TCAMS library (AID 1159588; cut-off not given, nearly all actives have IC50 up to about 0.91 µM). The conditions noted are these: recombinant PfCDPK4, Kinase-Glo ATP depletion luminescence.

Chain of Calcium-dependent protein kinase 4 (Plasmodium falciparum (isolate 3D7)) (Q8IBS5 whole entry, looked up): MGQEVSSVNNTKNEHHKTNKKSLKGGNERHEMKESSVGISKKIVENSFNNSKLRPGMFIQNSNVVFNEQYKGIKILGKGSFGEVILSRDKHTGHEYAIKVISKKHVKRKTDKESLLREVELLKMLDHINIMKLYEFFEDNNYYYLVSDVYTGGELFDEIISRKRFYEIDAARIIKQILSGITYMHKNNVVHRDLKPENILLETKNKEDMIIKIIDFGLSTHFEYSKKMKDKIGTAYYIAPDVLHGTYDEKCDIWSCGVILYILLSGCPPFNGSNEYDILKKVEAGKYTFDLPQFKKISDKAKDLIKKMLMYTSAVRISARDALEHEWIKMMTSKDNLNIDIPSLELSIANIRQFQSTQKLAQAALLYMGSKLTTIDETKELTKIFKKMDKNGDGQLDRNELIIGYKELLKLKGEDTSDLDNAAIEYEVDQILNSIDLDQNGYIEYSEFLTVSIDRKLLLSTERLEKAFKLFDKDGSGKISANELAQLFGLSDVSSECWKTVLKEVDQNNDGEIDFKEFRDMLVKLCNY
Chain of L-lactate dehydrogenase (Plasmodium falciparum (isolate CDC / Honduras)) (Q27743 whole entry, looked up): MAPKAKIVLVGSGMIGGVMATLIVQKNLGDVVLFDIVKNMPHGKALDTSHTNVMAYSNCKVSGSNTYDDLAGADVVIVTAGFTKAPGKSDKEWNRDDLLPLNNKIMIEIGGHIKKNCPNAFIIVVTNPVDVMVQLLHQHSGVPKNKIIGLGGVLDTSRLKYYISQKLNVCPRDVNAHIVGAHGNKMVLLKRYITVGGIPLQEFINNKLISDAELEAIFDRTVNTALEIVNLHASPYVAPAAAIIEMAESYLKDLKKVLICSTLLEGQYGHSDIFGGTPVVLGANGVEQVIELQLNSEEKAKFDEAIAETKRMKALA

Turning to `N#CC(CC(=O)c1ccc(Cl)cc1)c1cccc(F)c1` (stereo unspecified), the growth inhibition is 4% in assay [1] and 97% (active) in assay [4]. Further, the inhibition in assay [2] is 5%; in assay [3], 4%. In addition, the result in assay [5], in assay [6], in assay [7] and in assay [8] was inactive.
For `COc1cccc(NC(=O)c2ccc(NCCCN3CC(C)CC(C)C3)c([N+](=O)[O-])c2)c1` (stereo unspecified), the values for the growth inhibition in assay [1] and in assay [4] were 68% (active) and 100% (active), respectively. For the same molecule, the inhibition in assay [2] is 14%; in assay [3], -4%. Moreover, the result in assay [5], in assay [6], in assay [7] and in assay [8] was inactive.
Take `CCc1c(C)nc2nc(Cc3cccc(F)c3)nn2c1N1CCN(c2ccccn2)CC1`: the results for the growth inhibition in assay [1] and in assay [4] were 98% (active) and 100% (active), respectively. Moreover, the inhibition was -4% in assay [2] and -1% in assay [3]. For the same molecule, the outcome in assay [5], in assay [6], in assay [7] and in assay [8] was inactive.
Regarding `CCc1cc2c(N)nc(N)nc2nc1-c1ccccc1`, the growth inhibition in assay [1] was -1%; in assay [4] it was 91% (active). For the same molecule, the inhibition was 18% in assay [2] and 6% in assay [3]. The result in assay [5], in assay [6], in assay [7] and in assay [8] was inactive.
On to `Cc1cccc(C=NNc2cc(C)nc3ccc(F)cc23)n1`, for which the results for the growth inhibition in assay [1] and in assay [4] were 45% and 95% (active), respectively. Further, the inhibition in assay [2] was 1%; in assay [3] it was 3%. Besides, the outcome in assay [5], in assay [6], in assay [7] and in assay [8] was inactive.
In the case of `O=C(Nc1cccc(C(F)(F)F)c1)Nc1ccc(Cl)c(Cl)c1`, the growth inhibition in assay [1] and in assay [4] was 100% (active) throughout. Besides, the values for the inhibition in assay [2] and in assay [3] were 5% and -4%, respectively. Moreover, the result in assay [5], in assay [6], in assay [7] and in assay [8] was inactive.
As for `CN(C)CCCOc1ccc(CCCCc2ccc(Cl)cc2C(=O)c2ccccc2)cc1`, the growth inhibition is 8% in assay [1] and 92% (active) in assay [4]. In addition, the inhibition is 8% in assay [2] and -7% in assay [3]. For the same molecule, the result in assay [5], in assay [6], in assay [7] and in assay [8] was inactive.
`COc1ccc(Cl)cc1N1CCN(CCCNC(=O)c2ccc(-c3nc4cc5ccccc5cc4[nH]3)c(F)c2)CC1`: the figures for the growth inhibition in assay [1] and in assay [4] were 62% (active) and 99% (active), respectively. Further, the inhibition in assay [2] is 12%; in assay [3], -3%. Besides, the outcome in assay [5], in assay [6], in assay [7] and in assay [8] was inactive.
Turning to `COc1cc(F)c2ncc(Cl)c([C@H](O)CN3CCC(NCc4cc5c(cn4)OCCO5)CC3)c2c1`, the growth inhibition was 49% in assay [1] and 102% (active) in assay [4]. The inhibition in assay [2] was 10%; in assay [3], 4%. Also, the result in assay [5], in assay [6], in assay [7] and in assay [8] was inactive.
For `CS(=O)(=O)c1ccc2nc(NC(=O)c3csnn3)sc2c1`, the growth inhibition was 95% (active) in assay [1] and 90% (active) in assay [4]. Further, the inhibition was 3% in assay [2] and 0% in assay [3]. The result in assay [5], in assay [6], in assay [7] and in assay [8] was inactive.
For `C=C[C@H]1CN(CCCCCCC)CC[C@H]1CCN(C)c1ccnc2ccc(OC)cc12`, the growth inhibition is 93% (active) in assay [1] and 97% (active) in assay [4]. Also, the inhibition is 22% in assay [2] and -1% in assay [3]. Besides, the result in assay [5], in assay [6], in assay [7] and in assay [8] was inactive.
As for `CC(C)c1ccc(CN2CCCCC(NC(=O)c3cc(-c4ccccc4Cl)cs3)C2)cc1` (stereo unspecified), the values for the growth inhibition in assay [1] and in assay [4] were 64% (active) and 100% (active), respectively. Moreover, the inhibition is 8% in assay [2] and 3% in assay [3]. Moreover, the result in assay [5], in assay [6], in assay [7] and in assay [8] was inactive.
As for `O=C1C(c2ccccc2)=C(Nc2ccc(Cl)cc2)c2ccccc21`, the results for the growth inhibition in assay [1] and in assay [4] were 59% (active) and 91% (active), respectively. Moreover, the inhibition in assay [2] was 5%; in assay [3], -2%. Further, the outcome in assay [5], in assay [6], in assay [7] and in assay [8] was inactive.
For `CC(C)(CNC(=O)[C@@H]1CCCN(Cc2ccc(Cl)cc2)C1)c1nc(-c2ccc(Cl)c(O)c2)c(-c2ccncc2)[nH]1`, the values for the growth inhibition in assay [1] and in assay [4] were 37% and 97% (active), respectively. For the same molecule, the inhibition is 66% (active) in assay [2] and -2% in assay [3]. In addition, the result in assay [5], in assay [6], in assay [7] and in assay [8] was inactive.
In the case of `c1ccc(COc2ccc(C3CCCCC3)cc2)nc1`, the growth inhibition is 1% in assay [1] and 99% (active) in assay [4]. Moreover, the inhibition in assay [2] and in assay [3] was 0% in each case. The outcome in assay [5], in assay [6], in assay [7] and in assay [8] was inactive.
Regarding `N#Cc1cccc(NC(=O)Nc2ccc(-c3cccc(-c4nc5ccc(F)cc5[nH]4)c3)cc2)c1`, the growth inhibition in assay [1] was 100% (active); in assay [4], 102% (active). The inhibition is 64% (active) in assay [2] and 4% in assay [3]. In addition, the outcome in assay [5], in assay [6], in assay [7] and in assay [8] was inactive.
Consider `c1ccc(Oc2ccc(Nc3ccnc4cc(-c5ccc(CN6CCOCC6)o5)ccc34)cc2)nc1`, for which the growth inhibition was 73% (active) in assay [1] and 92% (active) in assay [4]. Also, the inhibition in assay [2] was 5%; in assay [3] it was 0%. The result in assay [5], in assay [6], in assay [7] and in assay [8] was inactive.

A word on the inhibition: it is the change of the read-out against control, counted positive when it falls.
